This note sets out measurements from PubChem BioAssay.

Calls of active or inactive are those of the source. How the calls were made is not given here.

A short description of the test: Pseudomonas biofilm growth suppression – PAO1 strain, BacTiter-Glo luminescence, LB-PBS, primary screen (AID 1144). To be noted: P. aeruginosa PAO1 biofilm, 12 h, higher = more signal.
On to `O=C1O[C@H](c2ccccc2)[C@H](c2ccccc2)N2[C@H]1[C@@H](C(=O)NC[C@H](O)c1ccccc1)[C@]1(C(=O)Nc3ccc(C#CC4(O)CCCCCC4)cc31)[C@H]2c1ccccc1OCCO`, for which the z-score is -0.52 (inactive).
Take `O=C1OCCC=C[C@H]2OC34C=CCN(c5ccc6ccccc6c5)C(=O)[C@H]3N(CCCCCCO)C(=O)[C@@H]4C12` (stereo partly drawn): the z-score was -0.0556 (inactive).
Next, `COC(=O)C(CC#Cc1ccc2c(c1)[C@]1(C(=O)N2)[C@H](C(=O)N2CCCCCCC2)[C@H]2C(=O)O[C@H](c3ccccc3)[C@H](c3ccccc3)N2[C@@H]1c1ccccc1OCCO)C(=O)OC`: -0.429 (inactive); `[N-]=[N+]=Nc1ccccc1[C@@H]1OC(c2ccc(OCCCO)cc2)=N[C@]1(CCS(=O)(=O)c1ccccc1)C(=O)N1CCCCC1`: 0.0668 (inactive).
With `CCOC(=O)C[C@H]1[C@H](OC(=O)c2cc3ccccc3oc2=O)[C@@H](NC(=O)c2ccc3ccccc3c2)c2cc(OCCCO)ccc2N1C(=O)c1ccccc1`, the z-score was 1.4 (inactive).
The same measure for `COCCOC(=O)N1C(=O)[C@@]2(c3cc(C#CCCO)ccc31)[C@H](c1ccc(O)cc1)N1[C@H](c3ccccc3)[C@H](c3ccccc3)OC(=O)[C@H]1[C@@H]2C(=O)N1CCCCCCC1`: -0.569 (inactive); for `O=[N+]([O-])c1ccc(C[n+]2ccc(CCCO)cc2)o1`: 0.0757 (inactive); for `COCCn1c(C(=O)N2CCCC2)cc2c1C[C@H]1CN(C(=O)c3ccccc3)[C@@](Cc3ccc(OC)cc3)(C(=O)OC)[C@@H]21`: -0.2 (inactive).
